The full list was thinned out, with hits kept by preference.
Shiga inhibitor: Shiga toxin inhibition; inhibition, % at 38.7 µM; actives 9.2% (n = 290,000); Vero cells, Shiga toxin protein synthesis inhibition reporter; in the data active means inhibition mostly above about 28%, no sharp cut-off; inactive means mostly below about 43%
Cycloheximide cs: affects cycloheximide protein synthesis inhibition readout, counter-screen. cell reporter, cycloheximide protein synthesis inhibition counterscreen. max response, %. actives 12% (n = 300,000). AID 2314; in the data active means max response mostly above about 13%, no sharp cut-off; inactive means mostly below about 14%; further: read at 38.3 µM for the half of the compounds with a filed dose
MARV entry inh: blocks Marburg virus binding to or entry into cells | Marburg virus pseudotyped entry inhibition, cell reporter | Potency, µM (doses to about 37.8 µM), usual class: inhibitors | actives 1.8% (n = 300,000) | AID 540276; calls by dose curve; tested in HEK293 cells
Lassa entry inh: Lassa virus entry inhibition | Lassa virus pseudotype entry inhibition, cell reporter | AID 540256 | Potency, µM (titrated, usually from 37.9 µM), actives largely listed as inhibitors | actives 1.2% (n = 300,000); calls by dose curve; tested in HEK293 cells; further: nearly all actives have a fitted effect of over 50% in size
AMA1 RON2 block: AMA1-RON2 (P. falciparum) interaction inhibition. AlphaScreen AMA1-biotinylated RON2 peptide binding. actives 0.2% (n = 360,000). Potency, µM (titrated, usually from 58.2 µM), usual class: inhibitors. AID 720542; active means well fitted inhibition curve with a large enough effect; inconclusive means small, poorly fitted or top-dose-only effect; inactive means no such curve, though single readings can be large or run the other way; further: nearly all actives have a fitted effect of over 45% in size
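AMA1 (3D7) with his tag at 25 nM final met compounds first, then biotinylated RON2 peptide at 25 nM; detection used donor plus acceptor beads, 10 µg/mL apiece, read by AlphaScreen after 30 min at room temperature.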
Hits are given with their value; – = inactive; ? = inconclusive; · = no result shown; + = active, no number; [ ] = another dose, or the depositor's remark.

SMILES	Shiga inhibitor	Cycloheximide cs	MARV entry inh	Lassa entry inh	AMA1 RON2 block
N/C(=N\OC(=O)Cc1ccccc1[N+](=O)[O-])c1ccncc1	–	–	?	–	–
Cn1c(-c2ccc(F)cc2)cnc1SCC(=O)Nc1ccccc1N1CCOCC1	56	27	–	–	?
O=C(NCC1OCCc2ccccc21)c1ccc(NC(=O)c2ccccc2Cl)cc1 (stereo not given)	–	–	7.9µM	?	–
COc1ccccc1COC(=O)N/C=C/c1ccco1	–	–	–	?	–
O=c1c2ccccc2nc(/C=C/c2ccc(Cl)cc2)n1CCO	–	–	–	?	–
COc1ccc(NC(=O)C2C3CCC4C(CCC32)C4(Cl)Cl)cc1 (stereo not given)	–	–	–	–	–
COc1cccc(CNC(=O)CCc2c(C)nc3c(c(C)nn3-c3ccc(C)c(C)c3)c2C)c1	·	·	?	–	·
CCS(=O)(=O)NCCc1csc(-c2ccc(OC)c(OC)c2)n1	–	–	·	·	–
CC(=O)N1N=C(c2ccc(C)cc2)OC1c1ccc(C(C)C)cc1 (stereo not given)	163.9	38.3	?	?	–
FC(F)(F)c1cccc(N2Cc3ccccc3C2)c1	36.8	19.8	–	–	–
O=C(COC(=O)COc1ccc2c(c1)CCC2)Nc1ccccc1C(F)(F)F	·	·	–	–	–
O=C(NCc1ccccc1C(F)(F)F)C12CN(Cc3ccccc3)CC1C(c1ccc([N+](=O)[O-])cc1)=NO2 (stereo not given)	–	18	·	·	–
COc1cc(/C=C/[N+](=O)[O-])ccc1OC(=O)/C=C/c1ccc(F)cc1	·	–	–	–	–
C#CCCCO/N=C1/C[C@@H](O)[C@@H](O)[C@@H]2[C@H]3C(=O)N(c4ccc(F)cc4F)C(=O)[C@@H]3CC[C@@H]12	·	·	–	·	·
CCc1ccc2nc(Nc3nc(COC)cc(=O)[nH]3)nc(C)c2c1	–	–	–	–	–
Cc1ccc(C2=Nc3ccc(Br)cc3C(c3ccncc3)=NN2)cc1	–	28	?	–	–
COc1ccc(NC(=O)c2cc(-c3ccc(C)o3)nc3ccccc23)c(OC)c1	·	·	·	·	–
Cc1ccccc1C(=O)Nc1cccc(C(=O)N/N=C/c2ccccn2)c1	–	12	–	–	–
O=C(O)COc1ccccc1/C=N/NC(=O)c1cc2ccccc2cc1O	–	–	·	·	–
CCN(CC)c1ccc(/C=N/N2CCOCC2)cc1	52	53	?	?	–
CCOC(=O)C1(Cc2cccc(OC)c2)CCN(Cc2cccnc2)CC1	99.3	34.8	–	–	–
CN(C)S(=O)(=O)c1ccc(NC(=O)c2cc3ccccc3o2)cc1	130	20	?	–	–
Cc1cc(C(=O)CSC(C)c2nc3ccccc3c(=O)[nH]2)c(C)n1C (stereo not given)	–	–	–	–	–
CCOC(=O)C(C)NC(=O)C1CCN(c2ncnc3c2nc2n3CCCCC2)CC1 (stereo not given)	·	·	·	–	·
Cc1ccc2c(c1)COc1c3ccc(C(=O)NCCO)cc3nn1-2	73.8	61.2	·	·	–
SMILES	Shiga inhibitor	Cycloheximide cs	MARV entry inh	Lassa entry inh	AMA1 RON2 block
N=c1n(CCN2CCCCC2)c2ccccc2n1CC(=O)c1ccc(Cl)c(Cl)c1	–	–	8.9µM	–	–
CCCCOC(=O)c1ccc(NC(=S)NC(=O)c2c(Cl)cnn2CC)cc1	–	–	–	–	–
CCCOc1cc(CN2CCCCC2)cc(C(C)=O)c1	–	–	?	–	–
O=C(CCNS(=O)(=O)c1cccc(C(F)(F)F)c1)NC1CC1	·	·	·	·	–
N#C/C(=C\c1ccc[nH]1)C(=O)c1ccccc1	99	33	?	–	–
COc1ccc(/C=C(\NC(=O)c2ccc(C)cc2)C(=O)Nc2ccc(C(=O)O)cc2)cc1	–	30.9	–	–	–
CCN(CC)CCN(Cc1cc2cc3c(cc2[nH]c1=O)OCO3)C(=S)NCC(C)C	–	–	·	·	–
Cc1ccc(NC(=O)Nc2ccccc2)cc1[N+](=O)[O-]	146	52	–	–	–
COCCn1c(-c2ccc(OC(F)(F)C(F)C(F)(F)F)cc2)nc2c1c(=O)[nH]c(=O)n2CC(C)C (stereo not given)	–	–	–	2.82µM	–
O=C(Cn1cc(SCc2ccc(F)cc2)c2ccccc21)N1CCOCC1	16	36	?	–	–
O=C1c2ccccc2CN1CCNC(=S)NC1CCCCC1	45	31	?	–	–
COc1ccc(C2=Nn3c(nnc3-c3cc(OC)ccc3OC)SC2)cc1	–	–	·	·	·
O=C(Cc1ccccc1)NCCC1=CCCCC1	–	–	–	–	–
Cn1cccc1/C=N\NC(=O)Cc1ccc(Br)c2ccccc12	–	–	·	·	–
Cc1ccc(-c2cc(NC(=O)c3ccccc3)on2)cc1	94	23	–	–	–
COc1ccccc1NC(=O)c1ccc(CSc2ncccn2)cc1	55	14	·	·	·
CN(Cc1cn(C)nc1-c1ccc(Oc2ccccc2)cc1)Cc1cnc2ccccn12	–	–	·	·	–
CCCNC(=O)C1(C)CCCN(C(=O)COCc2ccccc2)C1 (stereo not given)	·	·	·	·	–
Cc1nn(CCCC(=O)Nc2cccc(F)c2)c(=O)c2c1sc1ccccc12	·	·	?	–	·
Clc1ccc(CNc2cnccn2)cc1	–	–	–	–	–
c1ccc2nc3c(nc2c1)sc1nc2ccccc2n13	–	–	·	·	·
OCC[C@H]1C[C@@H](O)[C@H](O)[C@@]2(CCCO2)O1	·	·	·	·	–
O=C(COC(=O)c1ccccc1)NCCC1=CCCCC1	–	14	–	?	–
CC1(C(=O)N/N=C/c2ccccc2)CC1(Br)Br (stereo not given)	–	–	–	–	–
Cc1n[nH]c(C)c1S(=O)(=O)N(CC(=O)Nc1ccc2c(c1)OCCO2)c1ccc(C(C)C)cc1	–	26	–	·	–
SMILES	Shiga inhibitor	Cycloheximide cs	MARV entry inh	Lassa entry inh	AMA1 RON2 block
C/C(=N\OC(=O)NC(C)C)c1sc(-c2ccccc2)nc1C	–	26	?	?	–
CC(=O)c1cccc(NC(=O)c2ccc(CN3CCc4ccccc4C3)cc2)c1	–	12.5	·	·	–
Cn1cccc1/C=C1\Cc2ccccc2C1=O	+	42	·	·	–
CC(C)c1nn2c(=O)cc(COC(=O)c3ccc(NC(=O)COc4ccccc4)cc3)nc2s1	·	·	·	–	·
O=C(Nc1cc(S(=O)(=O)N2CCCCCC2)ccc1OCC(F)(F)F)c1cnccn1	·	·	–	–	–
Cc1cccc(NC(=O)c2cccc(OC(=S)N3CCOCC3)c2)c1	–	–	–	?	–
C=C(C)Cn1c2ccc(NC(=S)NCc3ccccc3F)cc2c(=O)n1C	·	·	·	·	–
CCCCc1nn2c(=O)cc(COC(=O)c3ccc(NC(=O)CCc4ccccc4)cc3)nc2s1	·	·	·	–	·
CCc1ccc2nc(N(CCCN(C)C)C(=O)c3ccc(S(=O)(=O)N4CCCc5ccccc54)cc3)sc2c1	–	–	?	13µM	?
CCOC(=O)c1c(-c2ccccc2)csc1NC(=O)c1nn(CC)cc1Br	–	–	10.3µM	?	–
CCN1CCN(C(=O)c2cnn(-c3cccc(Cl)c3)c2C2CCN(C(=O)OC(C)(C)C)CC2)CC1	·	·	·	7.08µM	·
O=C(c1cccc(Br)c1)N1CCN(S(=O)(=O)N2CCCCCC2)CC1	–	–	–	–	–
NNc1nc2ccccc2c(=O)n1Cc1ccccc1	42.8	29.2	?	–	–
Cc1ccc(S(=O)(=O)N2CCOC23CCN(C(=O)c2ccccc2Br)CC3)cc1	–	–	·	·	–
